# PMC4336329 (PLoS ONE, 2015)
# In all, about 310,000 compounds went through this assay and about 14,000 (4.5%) showed an effect of 50% or more. Effects have a minus sign here. The list comes from a sample in which strong results are over-represented; it also holds similar structures and randomly drawn compounds.
# Target: human ether-à-go-go-related gene (hERG) potassium channel (human, UniProt Q12809)
# Assay: primary screen, population patch clamp on CHO cells stably expressing hERG; higher = less effect of the substance
# 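Also: peak tail current of the secondary pulse compared with the same well before compound.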
# Sequence of human ether-à-go-go-related gene (hERG) potassium channel (Q12809 whole entry, looked up): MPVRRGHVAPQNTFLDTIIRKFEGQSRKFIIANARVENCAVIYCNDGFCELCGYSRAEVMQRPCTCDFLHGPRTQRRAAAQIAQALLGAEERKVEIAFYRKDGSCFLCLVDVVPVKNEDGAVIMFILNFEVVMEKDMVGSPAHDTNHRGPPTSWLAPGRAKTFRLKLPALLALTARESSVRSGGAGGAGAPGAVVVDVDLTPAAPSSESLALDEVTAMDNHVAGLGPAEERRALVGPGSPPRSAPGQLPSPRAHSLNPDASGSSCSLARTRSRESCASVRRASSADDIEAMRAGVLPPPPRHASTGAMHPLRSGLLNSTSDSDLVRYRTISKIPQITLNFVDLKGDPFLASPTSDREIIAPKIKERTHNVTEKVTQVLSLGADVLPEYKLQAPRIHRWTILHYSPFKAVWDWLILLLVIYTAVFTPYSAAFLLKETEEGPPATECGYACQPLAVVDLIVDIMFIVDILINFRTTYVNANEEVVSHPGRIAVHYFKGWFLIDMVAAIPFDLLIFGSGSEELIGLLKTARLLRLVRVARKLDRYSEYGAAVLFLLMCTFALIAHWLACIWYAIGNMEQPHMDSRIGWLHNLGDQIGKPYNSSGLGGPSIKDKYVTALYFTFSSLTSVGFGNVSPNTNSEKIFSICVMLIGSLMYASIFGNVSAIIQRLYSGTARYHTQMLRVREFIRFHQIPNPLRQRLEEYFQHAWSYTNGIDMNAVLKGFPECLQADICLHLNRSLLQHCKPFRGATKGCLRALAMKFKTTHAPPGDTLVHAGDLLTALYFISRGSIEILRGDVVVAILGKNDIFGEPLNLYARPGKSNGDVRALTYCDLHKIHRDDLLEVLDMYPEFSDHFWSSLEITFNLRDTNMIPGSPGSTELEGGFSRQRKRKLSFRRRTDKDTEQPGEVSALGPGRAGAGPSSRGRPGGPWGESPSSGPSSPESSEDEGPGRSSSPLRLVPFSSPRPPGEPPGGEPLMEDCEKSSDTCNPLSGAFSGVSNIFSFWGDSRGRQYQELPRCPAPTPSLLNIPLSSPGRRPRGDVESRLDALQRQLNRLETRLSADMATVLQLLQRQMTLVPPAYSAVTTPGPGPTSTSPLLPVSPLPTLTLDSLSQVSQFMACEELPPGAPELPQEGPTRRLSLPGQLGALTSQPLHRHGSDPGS
row,Compound,"hERG current change (%, negative = inhibition) at 10uM"
1,Cc1ccc[n+](CC(=O)c2ccc(-c3ccccc3)cc2)c1.[Br-],-52.4%
2,Clc1ccc(Cn2c(-c3cccnc3Cl)nc3ccccc32)cc1,-70.7%
3,Cc1ccc2oc(C(=O)N3CCN(Cc4nccn4C)CC3)c(C)c2c1,-41.3%
4,CC1(/[N+]([O-])=C\c2ccccc2F)CCCCC1=O (centres unmarked),8.53%
5,O=C(NCc1ccc(F)cc1)N1CCN(C(=O)c2ccccc2)CC1,-13.5%
6,CCn1cc(C(=O)NCc2cccnc2)c(=O)c2cc(F)c(N3CCN(C(=O)c4ccco4)CC3)cc21,-37.6%
7,Cc1ccc2[nH]c(=O)c(CN3CCCCC3)c(-c3ccccc3)c2c1,-53.6%
8,CC(C(=O)N1CCc2ccccc21)N(C)CC(=O)Nc1ccc(F)cc1 (centres unmarked),-47.9%
9,CCCC(=O)Nc1ccc2nc(SCC(=O)N3CCCC3)sc2c1,2.52%
10,C=CCn1c(SCn2nnc3ccccc3c2=O)nc2scc(-c3cccs3)c2c1=O,-5.21%
11,CCOc1ccc(CCNC(=O)c2cccnc2N2CCCC2)cc1OCC,13.2%
12,O=C(CSc1nc(=O)n(CCCN2CCOCC2)c2c1CCCC2)Nc1cccc(F)c1,-56.2%
13,CCCCN(C)CCn1c(=S)[nH]c2cc(OCC)c(OCC)cc2c1=O,-55.8%
14,CC(C)c1ccc(OCCCCCN2CCOCC2)cc1.O=C(O)C(=O)O,-24.9%
15,CCOC(=O)Cc1[nH]nc2c1C(c1cccc(OC)c1OC)C(C#N)=C(N)O2 (centres unmarked),-0.21%
16,Fc1ccccc1C1c2[nH]c3ccccc3c2CCN1Cc1cccn1-c1ncccn1 (centres unmarked),-50.6%
17,CC(=O)N1CCN(C(=O)c2ccc(Oc3ccccc3)cc2)CC1,19.1%
18,Cl.OC(COc1cccc2ccccc12)CN1CCN(c2ccccn2)CC1 (centres unmarked),-49.2%
19,CN1CCN(C(=S)C(=O)NCc2ccccc2)CC1,-2.07%
20,COc1ccc(C(=O)c2cnc3ccccc3c2-c2ccccc2)cc1,-9.47%
21,COC(=O)c1cccc(C(=O)N2CCC(CO)(CCc3ccccc3)CC2)c1,-13.6%

row,Compound,"hERG current change (%, negative = inhibition) at 10uM"
1,CCOC(=O)C1=NN(c2ccccc2)C(c2ccccc2)CC1=O (centres unmarked),5.31%
2,Cc1ccc(OCCn2ccnc2)c([N+](=O)[O-])c1,-4.29%
3,Cc1ccnc(OC(C(=O)O)C(OCCc2ccccc2)(c2ccccc2)c2ccccc2)n1 (centres unmarked),23.2%
4,CCOc1cc(/C=C/c2ccc3cccc([N+](=O)[O-])c3n2)ccc1OCC(=O)N(C)C,-33.4%
5,Cc1ccc(N(CCCCN2C(=O)c3ccccc3C2=O)C(=O)c2cccc([N+](=O)[O-])c2)cc1,-59.5%
6,O=C(O)CCc1nnc2n(Cc3ccc(F)cc3)c(=O)c3ccccc3n12,6.3%
7,Cn1nc(-c2ccc(N3CCCCC3)c(NC(=O)c3ccco3)c2)c2ccccc2c1=O,9.65%
8,C=CCn1c(SCC(=O)c2cccs2)nc2sc(C)cc2c1=O,1.56%
9,CCOC(=O)C1(Cc2ccc(Cl)cc2)CCN(C(=O)c2cscn2)CC1,-37.4%
10,Cc1csc(SCC(=O)Nc2nnc(C)s2)n1,15%
11,O=C(Nc1cccnc1)c1cc([N+](=O)[O-])ccc1Cl,-0.51%
12,COCC(C)NCc1ccc(C)cc1C (centres unmarked),-14.3%
13,COc1ccc(CCNCc2ccsc2)cc1OC,1.86%
14,CCNS(=O)(=O)c1ccc(CCC(=O)NCc2ccccc2)cc1,-19.6%
15,C=C(C)Cn1c(-c2ccc(OC)cc2)nc2ccccc21,-23.4%
16,Cl.Nc1ncnc2sc3c(c12)CCNC3,25.4%
17,CCN(c1ccccc1)S(=O)(=O)c1ccc(Cl)c(NC(=O)COC(=O)c2ccc[nH]c2=O)c1,3.13%
18,CN(C)C/C=C/C(O)(c1ccccc1)c1ccccc1,-61.5%
19,CC(NC(=O)CCNC(=O)c1ccccc1Cl)c1ccc(-n2ccnc2)cc1 (centres unmarked),-17.8%
20,Cc1ccc(-c2nnc(N3CCN(CCO)CC3)c3ccccc23)cc1,-58.4%
